Assay outcomes deposited in PubChem BioAssay by several laboratories.
NTR1 ag: activates human neurotensin receptor 1. 330,000 tested, 0.17% active. NTR1-U2OS beta-arrestin-GFP spot imaging, agonist mode. P30989. activation, % at 20 µM. AID 493036;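 active = activation at or above 40% of the spot to cytoplasm intensity ratio, with at least 20 cells analyzed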
Target sequence (P30989 whole entry, looked up): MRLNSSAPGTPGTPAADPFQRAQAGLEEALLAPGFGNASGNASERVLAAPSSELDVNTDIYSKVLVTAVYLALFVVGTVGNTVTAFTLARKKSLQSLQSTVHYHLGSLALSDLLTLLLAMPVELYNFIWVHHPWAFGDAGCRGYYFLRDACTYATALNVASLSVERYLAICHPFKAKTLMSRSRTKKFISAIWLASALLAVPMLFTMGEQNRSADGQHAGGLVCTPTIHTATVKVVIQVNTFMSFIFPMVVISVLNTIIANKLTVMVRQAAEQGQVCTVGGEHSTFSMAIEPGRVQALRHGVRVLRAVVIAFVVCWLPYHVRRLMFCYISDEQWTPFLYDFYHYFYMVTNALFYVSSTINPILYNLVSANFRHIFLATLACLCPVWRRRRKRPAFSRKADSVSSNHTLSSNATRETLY
Platelet DG rel: modulates dense granule release in human platelets | human platelet-rich plasma, SFLLRN dense granule ATP release, luminescence | inhibition, %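 (compounds screened at 7.5 µM in platelet-rich plasma)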 | 300,000 tested, 0.22% active | AID 1663;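 active = mean replicate score, as percent of positive control, at or above 50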
HIF activator: HIF pathway transcriptional activation. U2OS HRE-luciferase reporter, luminescence; normalized: DMSO 0%, desferrioxamine 100%. activation, % at 7.5 µM (by protocol). 300,000 tested, 0.32% active. AID 1910;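 active = mean activation of at least 10% of the iron chelator positive control signal, with at least half of replicates also reaching 10%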
NTR1 ag confirm: confirmation of agonists of human NTR1. shares compounds with NTR1 ag. NTR1-U2OS beta-arrestin-GFP translocation imaging. activation, % at 20 µM. 480 tested, 38% active;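 active = mean activation at 20 µM of at least 40%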
Of the large screens only hits and unclear results are named; the others gave an inactive call (follow-up assays come after a bar, where shown). Sampled rows, rich in hits. Any-hit rate of the full collection: about 0.63%.

COc1ccc(S(=O)(=O)N2CCOC2CNC(=O)C(=O)NCc2ccc3c(c2)OCO3)cc1OC (stereo not given)	HIF activator 219.4
Cc1c(Cl)c(C(=O)NNC(=S)Nc2ccccc2)nn1C	none
CC(CCc1ccccc1)NC(=O)COC(=O)c1ccc(S(C)(=O)=O)c([N+](=O)[O-])c1 (stereo not given)	NTR1 ag 42.3 | NTR1 ag confirm 78.7
O=C(/C=C\c1ccccc1)NCC(=O)N/N=C/c1ccc(O)cc1O	NTR1 ag 66 | NTR1 ag confirm 55
Cc1nnc(SCc2nnc(-c3cccs3)o2)n1C1CCCCC1	none
O=C(O)/C=C1\NC(=O)c2ccccc21	none
O=C(O)c1cc(N/N=C/c2ccc3c(c2)OCO3)ccc1Cl	none
Cc1nc(-c2coc3cc(O)c(C)cc3c2=O)cs1	none
CCOc1ccc(NC(=O)/C=C/c2ccccc2)c([N+](=O)[O-])c1	none
O=C(NC1CCCN(c2ccc(C(F)(F)F)cn2)C1)c1ccnc(Cl)c1 (stereo not given)	none
Cc1cc(F)ccc1S(=O)(=O)N1CCCOC1CNC(=O)C(=O)NCCN1CCOCC1 (stereo not given)	none
Cc1[nH]nc2c1C(c1ccsc1)C(C#N)=C(N)O2 (stereo not given)	none
CN(C)/C=C1/N=C(c2ccccc2)OC1=O	none
O=c1cc(O)c2c(=O)n(Cc3ccccc3)c3ccccc3c2o1	none
CCCCn1c(SCC(=O)N2CCC(C)CC2)nc2cc(S(N)(=O)=O)ccc21	NTR1 ag 44.2 | NTR1 ag confirm 49.9
COc1cc(N/N=C(\C)c2ccc(O)c(C)c2)nc(-c2ccccc2)n1	NTR1 ag 53 | NTR1 ag confirm inactive
COc1cccc(OC)c1C(=O)Oc1ccc2c(c1)O/C(=C\c1ccncc1)C2=O	NTR1 ag 51.5 | NTR1 ag confirm 56.2
CCOC(=O)c1sc(Nc2nc3c(OC)cccc3s2)nc1C	NTR1 ag 54.6 | NTR1 ag confirm inactive
Cc1cccc(/C=N/NC(=O)CN2CCCCCCC2)c1	none
O=C(Nc1ccc2oc(-c3ccccc3F)nc2c1)c1ccc2c(c1)OCCO2	NTR1 ag 45.9 | NTR1 ag confirm 53.0
CCOc1ccc(OCC(=O)OCc2csc(CC(=O)Nc3ccccc3C)n2)cc1	none
O=C(O)c1ccc(N/N=C/c2ccc3c(c2)OCO3)cc1	Platelet DG rel 86
COc1ccc(/C=C2/SC(=S)N(Cc3ccccc3)C2=O)cc1O	NTR1 ag 44.4 | NTR1 ag confirm inactive
O=C(N/N=C/c1cc(Cl)ccc1O)c1cccnc1	none
Clc1ccc(C2=Nn3c(nnc3-c3cc(-c4ccccc4)n[nH]3)SC2)cc1	NTR1 ag 47 | NTR1 ag confirm 48
Cc1nn(-c2ccc3ccccc3c2)c(=O)c2ccccc12	none
COc1ccccc1-c1cc(C(F)(F)F)nc(S(=O)(=O)CCCC(=O)N2CCOCC2)n1	HIF activator 15
Cc1ccc(C2c3sc(=O)[nH]c3SC3C(=O)NC(=O)C32)cc1 (stereo not given)	none
COc1ccc2c(c1)c(C(C)=O)c(C)n2C	none
Cc1cc(=O)[nH]c(N=N/C(=N/Nc2ccccc2C)c2ccccc2)n1	none
CN1CCN(CC(O)COc2ccc(Cl)cc2)CC1 (stereo not given)	none
CCOC(=O)N1CCN(CC(O)COc2ccccc2C(C)C)CC1 (stereo not given)	none (no result: Platelet DG rel, HIF activator)
COc1ccc(Cl)cc1Nc1nc2ccc(C)cc2n2cnnc12	NTR1 ag 46 | NTR1 ag confirm inactive
Cc1ccc(-c2ccc(/C=C3\C(=O)ON=C3c3ccccc3)o2)c([N+](=O)[O-])c1	NTR1 ag 100 | NTR1 ag confirm 85
C=CCn1c(SCC(=O)N(C)C2CCCCC2)nnc1C1CC1	none (no result: Platelet DG rel, HIF activator)
CCCCOc1cccc(-c2cc(C(=O)NNC(=S)NCC)c3ccccc3n2)c1	none
COc1ccc(/C=N/NC(=O)CCSc2nc3ccccc3s2)cc1OC	none
Cn1c(=O)c2c(ncn2CC(=O)Nc2nc(-c3ccc(F)c(F)c3)cs2)n(C)c1=O	none
Cc1ccc(N=Nc2cc(C)ccc2O)c(C)c1	none
COc1ccc(C(C)=O)cc1CSc1nnnn1-c1ccc(O)cc1	none
CC(C)S(=O)(=O)c1csc(NC(=O)Nc2cc(Cl)ccc2Cl)c1Cl	NTR1 ag 41.8 | NTR1 ag confirm inactive
CCn1ccnc1CN1CCCC(C(=O)c2ccc3cc(OC)ccc3c2)C1 (stereo not given)	none
COC(=O)[C@H](Cc1ccc(O)cc1)NC(=O)Cn1cnc2c(NCc3ccccc3)ncnc21	none (no result: Platelet DG rel, HIF activator)
COc1ccc(-c2cc(C(F)(F)F)nc(SCC(=O)N3CCOCC3)n2)cc1OC	Platelet DG rel inconclusive
COc1cccc(/C=N/NC(=O)CNC(=O)COc2cccc(C)c2)c1O	none
O=C(CC(c1ccccc1)c1cc(Br)ccc1O)NCCCN1CCOCC1 (stereo not given)	none
O=C(CN(C(=O)c1ccc(Cl)cc1)N1C(=O)C2CCCCC2C1=O)c1ccc(Cl)cc1 (stereo not given)	NTR1 ag 51.9 | NTR1 ag confirm 46.9
CSCC[C@H](NC(=O)N1CCn2c1nc1ccccc12)C(=O)N[C@H](Cc1ccccc1)C(=O)O	none
COc1ccc2c(c1)-c1nc(NC(=O)c3ccco3)sc1CC2	HIF activator 9.9
O=C1c2[nH]nc(-c3ccccc3O)c2C(c2ccc(F)cc2)N1Cc1ccco1 (stereo not given)	none
COc1cccc(/C=N/NC(=S)Nc2cccc(S(=O)(=O)N(C)C)c2)c1	none
CCOc1cccc(-c2nn(-c3ccccc3)cc2/C=C(/C#N)C(=O)NCCCn2ccnc2)c1	NTR1 ag 44 | NTR1 ag confirm inactive
COc1ccc(Cc2c(O)nc(SCC(=O)c3ccc(OC)cc3)[nH]c2=O)cc1	none
CC(C)(C)OC(=O)COc1cc(OCC(=O)OC(C)(C)C)c2c(=O)cc(-c3ccccc3)oc2c1	NTR1 ag 52.6 (no result: Platelet DG rel, HIF activator) | NTR1 ag confirm inactive
CC(=O)Nc1cccc(NC(=O)CSc2ccc(-c3ccccn3)nn2)c1	none
CC(=NNC(=O)COc1cccc(C)c1)c1cccnc1	none (no result: Platelet DG rel, HIF activator)
Cc1[nH]c(N=Nc2ccccc2)nc1N=Nc1ccccc1	none
CCN(CCNCC(O)COc1ccccc1C(C)C)c1cccc(C)c1 (stereo not given)	NTR1 ag 54 | NTR1 ag confirm inactive
CC1CCCN(C(=O)Cn2cnc3c2c(=O)n(C)c(=O)n3C)C1 (stereo not given)	none
CCCCCc1c2c(cc(O)c1C(=O)O)OC(=O)c1cc(C(=O)CCCC)c(OC)cc1O2	NTR1 ag 48 (no result: Platelet DG rel, HIF activator) | NTR1 ag confirm inactive
O=C(COCC(=O)Nc1cccc(C(F)(F)F)c1)Nc1cccc(C(F)(F)F)c1	NTR1 ag 47.1 | NTR1 ag confirm inactive
Cc1sc2ncnc(N3CCOCC3)c2c1C	none
O=C(Cn1ncc2c3ccccc3n(Cc3ccccc3F)c2c1=O)NCCCN1CCCC1=O	none
Cc1ccccc1NC(=O)CCC(=O)N/N=C/c1cccnc1	none
CC(=O)n1cc(C(C[N+](=O)[O-])SCCN)c2ccccc21 (stereo not given)	NTR1 ag 47.2 | NTR1 ag confirm 75.9
